Assay [1] can be described thus: ATG_GLI_CIS: Attagene CIS-FACTORIAL HepG2 Assay for human Zinc Finger Protein GLI1 (AID 2282945). Particulars: HepG2, Attagene cis-factorial reporter mRNA, GLI element; actives raise or lower the signal. The method in brief: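 Bidirectional curve fits relative to DMSO, using reporter mRNA levels from RT-PCR plus capillary electrophoresis. Cells were HepG2 transiently carrying cis-regulated reporter constructs, harvested 24 h after dosing.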

Assay [2] concerns the target Bile acid receptor (Homo sapiens) (UniProt Q96RI1). The experiment in a line: ATG_IR1_CIS: Attagene CIS-FACTORIAL HepG2 Assay for human Nuclear Receptor Subfamily 1 Group H Member 4 (NR1H4), IR1 submotif (AID 2282946). Particulars: IR1 reporter transcription, actives raise or lower the signal. The method in brief: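 Cells (human HepG2) carry transiently transfected cis-promoter reporter transcription units. Compounds are incubated 24 h, total RNA is reverse-transcribed and amplified, and labelled fragments are resolved by capillary electrophoresis. Curves use DMSO as baseline.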

Assay [3] is described as follows: ATG_GRE_CIS: Attagene CIS-FACTORIAL HepG2 Assay for human Glucocorticoid Response Elements (GRE) (AID 2282947). Particulars: HepG2 GRE cis-reporter, Attagene multiplex mRNA; actives raise or lower the signal. The essentials: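 Transient MRTU transfection of human HepG2 liver cells; cis-regulated reporters report endogenous factors. 24 h dosing → RNA isolation → RT-PCR → 6-FAM primer extension → HpaI cut → CE fragment analysis. Bidirectional fit, DMSO negative control.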

Assay [4] in a line: ATG_ISRE_CIS: Attagene CIS-FACTORIAL HepG2 Assay for human Interferon Regulatory Factor 1 (IRF1) binding to an Interferon-Stimulated Response Element (ISRE) (AID 2282948). Conditions: HepG2 ISRE cis-reporter (Attagene), mRNA transcription readout; actives raise or lower the signal. The essentials:
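Quantitation relies on labelled RT-PCR fragments separated by capillary electrophoresis. Human HepG2 cells bearing cis-promoter reporter constructs were treated 24 h; DMSO served as baseline for bidirectional fitting.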

The nature of assay [5]: ATG_M_32_CIS: Attagene CIS-FACTORIAL HepG2 Assay for M32 Transcription Factor (Internal Marker) (AID 2282949).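 Note: background control marker of the multiplexed CIS panel rather than a real target.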 Conditions: HepG2 Attagene cis-factorial M32 reporter, mRNA; actives raise or lower the signal. The essentials: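 Fluorescent capillary electrophoresis peaks of HpaI-digested, FAM-labelled RT-PCR reporter products give the signal. Source: transiently transfected human liver HepG2 cells, 24 h after chemical dosing; bidirectional fitting against DMSO.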

Assay [6] is described as follows: ATG_M_06_CIS: Attagene CIS-FACTORIAL HepG2 Assay for M06 Transcription Factor (Internal Marker) (AID 2282950). Particulars: HepG2 Attagene CIS-FACTORIAL M06 internal marker reporter; actives raise or lower the signal. The essentials: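 Serves as a background control readout. Transfected HepG2 exposed to compounds for 24 h, then reporter transcripts quantified by fluorescent RT-PCR and capillary electrophoresis. Both directions fitted against DMSO baseline.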

Assay [7] deals with Hypoxia-inducible factor 1-alpha (Homo sapiens) (UniProt Q16665). The experiment in a line: ATG_HIF1a_CIS: Attagene CIS-FACTORIAL HepG2 Assay for human Hypoxia Inducible Factor 1 (HIF1A) (AID 2282951). Conditions: HepG2 Attagene cis-factorial HIF1a reporter transcription; actives raise or lower the signal. The method in brief:
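Endogenous-TF cis reporter readout, human HepG2 cells, 24 h incubation; mRNA detected via RT-PCR and capillary electrophoresis fluorescence; DMSO-normalised bidirectional fitting.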

Assay [8] deals with Hepatocyte nuclear factor 6 (Homo sapiens) (UniProt Q9UBC0). The experiment in a line: ATG_HNF6_CIS: Attagene CIS-FACTORIAL HepG2 Assay for human Hepatocyte Nuclear Factor 6 (HNF6) (AID 2282952). Conditions: HepG2 Attagene cis-factorial HNF6 reporter transcription; actives raise or lower the signal. The method in brief:
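Reporter mRNA induction or loss in HepG2 after 24 h exposure; transient cis-MRTU transfection; fragments quantified by capillary electrophoresis; bidirectional analysis, DMSO as negative control.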

Assay [9] addresses Heat shock factor protein 1 (Homo sapiens) (UniProt Q00613). The assay is described as follows: ATG_HSE_CIS: Attagene CIS-FACTORIAL HepG2 Assay for human Heat Shock Transcription Factor 1 (HSE) (AID 2282953). Conditions: HepG2 HSE cis-reporter, Attagene RNA transcription; actives raise or lower the signal. The method in brief: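 Endogenous transcription factor activity in transiently transfected HepG2, read as reporter mRNA by RT-PCR with fluorescent capillary electrophoresis after 24 h. Gain or loss of signal fitted versus DMSO baseline.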

The nature of assay [10]: ATG_MRE_CIS: Attagene CIS-FACTORIAL HepG2 Assay for human Metal Responsive Element (MRE) (AID 2282954). Conditions: HepG2 MRE cis-reporter transcription, Attagene multiplex; actives raise or lower the signal. The method in brief: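 Transient MRTU transfection of HepG2 (FuGene 6); 24 h dosing; total RNA → oligo(dT) RT, PCR, 6-FAM primer extension, HpaI cut, CE. Bidirectional fit vs DMSO.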

Assay [11] is described as follows: ATG_PBREM_CIS: Attagene CIS-FACTORIAL HepG2 Assay for human Phenobarbital-responsive Enhancer Module (PBREM) (AID 2282955). Particulars: HepG2 PBREM cis-reporter, Attagene multiplexed transcription; actives raise or lower the signal. The essentials: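 Readout: reporter mRNA, fluorescent RT-PCR fragments separated by capillary electrophoresis. System: HepG2 transiently transfected with cis-regulated reporter units. Exposure: 24 h. Analysis: bidirectional, DMSO baseline.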

Assay [12] addresses Paired box protein Pax-6 (Homo sapiens) (UniProt P26367). The assay is described as follows: ATG_Pax6_CIS: Attagene CIS-FACTORIAL HepG2 Assay for human Paired Box 6 (PAX6) (AID 2282956). Conditions: HepG2 CIS-FACTORIAL PAX6 reporter transcription, RNA readout; actives raise or lower the signal. The method in brief:
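After twenty-four hours of chemical exposure, transfected HepG2 cells are harvested for RNA. Cis-promoter reporter transcripts are amplified, fluorescently labelled and sized by capillary electrophoresis, with gain and loss of signal scored against DMSO.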

Assay [13] in a line: ATG_PXRE_CIS: Attagene CIS-FACTORIAL HepG2 Assay for human Pregnane X Receptor Element (PXRE) (AID 2282957). Conditions: HepG2 Attagene CIS-FACTORIAL PXRE reporter, mRNA; actives raise or lower the signal. The method in brief:
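Transiently transfected HepG2 cells were dosed and incubated for 24 h. RNA was then isolated, DNase-treated, reverse-transcribed and reporter sequences amplified. Labeled, HpaI-digested fragments were quantified by capillary electrophoresis against DMSO.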

Assay [14] in a line: ATG_PPRE_CIS: Attagene CIS-FACTORIAL HepG2 Assay for human Peroxisome Proliferator-activated Response Element (PPRE) (AID 2282958). Conditions: HepG2 PPRE cis-element reporter, Attagene transcription factor profiling; actives raise or lower the signal. The essentials: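 After human HepG2 hepatoma cells were transiently transfected with cis-promoter reporter constructs, they were exposed to test chemicals for 24 hours. Reporter RNA was then reverse-transcribed, PCR-amplified, FAM-labeled, HpaI-digested and quantified by capillary electrophoresis.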

The nature of assay [15]: ATG_RORE_CIS: Attagene CIS-FACTORIAL HepG2 Assay for human RAR-related Orphan Receptor Element (RORE) (AID 2282959). Particulars: HepG2 Attagene cis-factorial RORE reporter, mRNA; actives raise or lower the signal. The method in brief:
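Measured here: transcript induction of a cis-regulated reporter in HepG2 cells transiently transfected via FuGene 6. After 24 h, RNA was processed by RT-PCR and fluorescent capillary electrophoresis; DMSO defined baseline activity.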

Assay [16] is described as follows: ATG_Sox_CIS: Attagene CIS-FACTORIAL HepG2 Assay for human SRY-box transcription factor (SOX) (AID 2282960). Particulars: HepG2 Attagene cis-factorial SOX reporter, mRNA; actives raise or lower the signal. The essentials: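 Using transiently transfected HepG2 cells, reporter transcription driven by cis elements was assessed 24 h after dosing. Signal was fluorescence of capillary-separated RT-PCR products, with DMSO defining baseline activity.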

Assay [17] concerns the target Transcription factor Sp1 (Homo sapiens) (UniProt P08047). The assay is described as follows: ATG_Sp1_CIS: Attagene CIS-FACTORIAL HepG2 Assay for human Specificity Protein 1 (Sp1) (AID 2282961). Conditions: HepG2 Sp1 cis-reporter transcription, actives raise or lower the signal. The method in brief:
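After transient transfection of HepG2 cells with cis-promoter reporter units and 24 h chemical treatment, reporter transcripts were quantified by RT-PCR and capillary electrophoresis fluorescence. Gain- and loss-of-signal fitted against DMSO.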

A short description of assay [18]: ATG_SREBP_CIS: Attagene CIS-FACTORIAL HepG2 Assay for human Sterol Regulatory Element Binding (SREBP) (AID 2282962). Conditions: HepG2 Attagene cis-factorial SREBP reporter, mRNA; actives raise or lower the signal. The method in brief: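 Twenty-four hours after chemical dosing of transfected HepG2 cultures, reporter RNA was converted to cDNA, amplified, end-labelled with 6-FAM and resolved by capillary electrophoresis. Responses were fitted relative to DMSO.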

Assay [19] concerns the target Signal transducer and activator of transcription 3 (Homo sapiens) (UniProt P40763). The experiment in a line: ATG_STAT3_CIS: Attagene CIS-FACTORIAL HepG2 Assay for human Signal Transducer and Activator of Transcription 3 (STAT3) (AID 2282963). Particulars: HepG2, Attagene cis-factorial STAT3 reporter transcription; actives raise or lower the signal. The essentials: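 Endogenous STAT3-responsive cis-element activity was read in transiently transfected HepG2 cells after 24 h treatment. Reporter transcripts were quantified via RT-PCR and capillary electrophoresis, with DMSO as negative control and bidirectional curve fitting.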

A short description of assay [20]: ATG_TA_CIS: Attagene CIS-FACTORIAL HepG2 Assay for human TA Basal Promoter (AID 2282964). Particulars: HepG2 Attagene CIS-factorial TA basal promoter reporter; actives raise or lower the signal. The essentials:
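Background-control readout: TA basal promoter reporter mRNA, fitted in both directions relative to DMSO. Measured by RT-PCR and capillary electrophoresis 24 hours after treating HepG2 human liver cells transiently carrying multiplexed cis-regulated reporter constructs.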

The source made the active and inactive calls. Rule for the calls: active = hit-call score of the fitted dose curve at least 0.9, where 1 is the maximum; inactive = score below 0.9.

A word on the AC50: it is the concentration giving half of the maximal activity seen.

Paired box protein Pax-6 (Homo sapiens), sequence (P26367 whole entry, looked up): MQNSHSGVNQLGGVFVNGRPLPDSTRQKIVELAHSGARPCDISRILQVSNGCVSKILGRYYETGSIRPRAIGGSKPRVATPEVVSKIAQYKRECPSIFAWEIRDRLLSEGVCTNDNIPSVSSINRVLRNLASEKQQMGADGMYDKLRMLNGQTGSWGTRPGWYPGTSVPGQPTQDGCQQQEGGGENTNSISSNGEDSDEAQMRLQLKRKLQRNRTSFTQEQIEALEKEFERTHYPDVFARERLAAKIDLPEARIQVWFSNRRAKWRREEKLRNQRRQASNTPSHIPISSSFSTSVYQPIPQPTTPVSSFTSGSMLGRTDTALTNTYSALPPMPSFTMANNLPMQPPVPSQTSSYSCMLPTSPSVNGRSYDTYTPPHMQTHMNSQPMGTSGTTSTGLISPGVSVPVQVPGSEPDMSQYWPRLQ
Signal transducer and activator of transcription 3 (Homo sapiens), sequence (P40763 whole entry, looked up): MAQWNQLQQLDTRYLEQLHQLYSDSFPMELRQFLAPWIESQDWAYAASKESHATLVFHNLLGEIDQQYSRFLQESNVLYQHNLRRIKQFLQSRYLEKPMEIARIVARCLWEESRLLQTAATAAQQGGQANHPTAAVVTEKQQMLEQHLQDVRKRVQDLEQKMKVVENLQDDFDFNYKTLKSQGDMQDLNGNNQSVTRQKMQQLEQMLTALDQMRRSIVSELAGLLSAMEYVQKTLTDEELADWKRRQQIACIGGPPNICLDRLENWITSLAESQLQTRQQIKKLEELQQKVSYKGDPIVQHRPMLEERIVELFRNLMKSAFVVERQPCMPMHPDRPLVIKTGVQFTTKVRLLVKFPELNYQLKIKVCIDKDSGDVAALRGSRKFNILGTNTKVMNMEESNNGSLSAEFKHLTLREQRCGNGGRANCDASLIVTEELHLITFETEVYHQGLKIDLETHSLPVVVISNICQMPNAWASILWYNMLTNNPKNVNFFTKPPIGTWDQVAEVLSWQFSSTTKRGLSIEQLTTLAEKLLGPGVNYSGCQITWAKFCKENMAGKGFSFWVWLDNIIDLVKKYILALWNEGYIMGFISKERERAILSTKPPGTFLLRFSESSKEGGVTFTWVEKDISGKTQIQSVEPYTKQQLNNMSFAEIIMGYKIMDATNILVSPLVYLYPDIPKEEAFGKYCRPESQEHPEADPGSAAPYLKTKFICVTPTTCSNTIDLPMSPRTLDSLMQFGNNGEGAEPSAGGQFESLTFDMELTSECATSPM
Heat shock factor protein 1 (Homo sapiens), sequence (Q00613 whole entry, looked up): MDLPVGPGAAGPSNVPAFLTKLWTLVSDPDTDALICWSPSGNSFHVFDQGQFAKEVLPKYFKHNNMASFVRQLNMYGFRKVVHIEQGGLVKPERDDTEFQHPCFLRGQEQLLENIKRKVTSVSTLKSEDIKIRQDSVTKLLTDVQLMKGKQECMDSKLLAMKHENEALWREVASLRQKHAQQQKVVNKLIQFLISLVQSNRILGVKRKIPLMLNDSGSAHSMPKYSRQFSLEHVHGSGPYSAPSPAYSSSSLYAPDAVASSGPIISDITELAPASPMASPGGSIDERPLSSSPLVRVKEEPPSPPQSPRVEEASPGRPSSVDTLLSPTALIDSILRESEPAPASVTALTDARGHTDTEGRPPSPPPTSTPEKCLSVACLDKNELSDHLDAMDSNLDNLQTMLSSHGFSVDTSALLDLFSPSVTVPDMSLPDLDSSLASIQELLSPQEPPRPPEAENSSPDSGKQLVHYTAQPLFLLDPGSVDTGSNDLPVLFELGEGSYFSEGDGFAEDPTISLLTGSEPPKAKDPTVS
Transcription factor Sp1 (Homo sapiens), sequence (P08047 whole entry, looked up): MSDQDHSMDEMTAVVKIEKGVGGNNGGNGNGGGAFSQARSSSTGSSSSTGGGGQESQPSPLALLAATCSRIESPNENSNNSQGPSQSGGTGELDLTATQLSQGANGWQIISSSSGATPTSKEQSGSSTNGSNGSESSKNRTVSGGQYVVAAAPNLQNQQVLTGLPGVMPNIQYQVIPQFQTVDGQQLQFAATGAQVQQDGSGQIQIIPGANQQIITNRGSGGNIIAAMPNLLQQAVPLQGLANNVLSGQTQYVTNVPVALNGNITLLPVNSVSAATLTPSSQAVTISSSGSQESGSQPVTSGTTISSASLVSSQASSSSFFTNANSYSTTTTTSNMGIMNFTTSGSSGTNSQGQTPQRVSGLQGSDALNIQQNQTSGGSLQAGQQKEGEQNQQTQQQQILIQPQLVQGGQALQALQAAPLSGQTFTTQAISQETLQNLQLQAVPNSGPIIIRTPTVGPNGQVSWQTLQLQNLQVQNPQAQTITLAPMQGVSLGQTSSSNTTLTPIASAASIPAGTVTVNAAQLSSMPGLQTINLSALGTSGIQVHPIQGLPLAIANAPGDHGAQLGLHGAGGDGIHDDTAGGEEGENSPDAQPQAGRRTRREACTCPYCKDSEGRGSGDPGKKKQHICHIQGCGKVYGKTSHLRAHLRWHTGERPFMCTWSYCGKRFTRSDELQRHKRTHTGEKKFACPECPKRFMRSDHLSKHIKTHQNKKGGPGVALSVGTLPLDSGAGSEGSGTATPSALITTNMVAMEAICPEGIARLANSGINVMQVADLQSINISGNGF
Hypoxia-inducible factor 1-alpha (Homo sapiens), sequence (Q16665 whole entry, looked up): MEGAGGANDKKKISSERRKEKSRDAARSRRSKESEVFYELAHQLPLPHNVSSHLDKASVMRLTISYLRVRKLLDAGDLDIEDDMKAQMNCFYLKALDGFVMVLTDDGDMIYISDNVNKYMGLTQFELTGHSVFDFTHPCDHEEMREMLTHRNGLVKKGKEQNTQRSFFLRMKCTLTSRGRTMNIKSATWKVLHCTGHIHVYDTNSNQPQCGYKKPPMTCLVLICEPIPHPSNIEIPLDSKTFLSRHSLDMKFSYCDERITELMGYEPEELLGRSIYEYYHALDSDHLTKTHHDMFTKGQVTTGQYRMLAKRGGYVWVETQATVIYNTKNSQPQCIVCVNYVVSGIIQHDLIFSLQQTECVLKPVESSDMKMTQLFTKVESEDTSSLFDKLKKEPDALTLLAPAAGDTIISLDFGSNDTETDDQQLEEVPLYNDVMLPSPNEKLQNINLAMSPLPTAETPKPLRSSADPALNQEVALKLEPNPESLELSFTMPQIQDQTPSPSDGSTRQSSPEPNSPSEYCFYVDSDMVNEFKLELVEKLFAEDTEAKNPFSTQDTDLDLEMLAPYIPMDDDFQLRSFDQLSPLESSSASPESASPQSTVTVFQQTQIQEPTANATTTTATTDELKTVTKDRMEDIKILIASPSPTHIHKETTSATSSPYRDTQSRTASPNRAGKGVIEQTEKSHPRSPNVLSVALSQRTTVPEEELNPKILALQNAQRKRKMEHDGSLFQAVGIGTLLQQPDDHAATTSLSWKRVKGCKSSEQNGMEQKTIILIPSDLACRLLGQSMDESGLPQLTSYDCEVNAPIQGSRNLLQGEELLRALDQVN
Bile acid receptor (Homo sapiens), sequence (Q96RI1 whole entry, looked up, the tested form may be a part): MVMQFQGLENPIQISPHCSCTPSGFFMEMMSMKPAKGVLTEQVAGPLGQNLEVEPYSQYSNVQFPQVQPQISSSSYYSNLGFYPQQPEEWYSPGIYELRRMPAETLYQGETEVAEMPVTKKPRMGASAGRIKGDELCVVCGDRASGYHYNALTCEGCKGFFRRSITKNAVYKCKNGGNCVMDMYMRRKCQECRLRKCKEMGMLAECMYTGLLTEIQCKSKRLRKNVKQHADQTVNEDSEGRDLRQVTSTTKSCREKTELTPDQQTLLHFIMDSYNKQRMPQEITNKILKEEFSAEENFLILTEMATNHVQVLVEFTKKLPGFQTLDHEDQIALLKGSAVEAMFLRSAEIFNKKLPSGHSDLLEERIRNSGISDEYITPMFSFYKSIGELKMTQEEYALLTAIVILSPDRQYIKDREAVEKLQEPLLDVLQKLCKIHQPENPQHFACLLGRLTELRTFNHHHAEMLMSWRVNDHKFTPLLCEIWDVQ
Hepatocyte nuclear factor 6 (Homo sapiens), sequence (Q9UBC0 whole entry, looked up, the tested form may be a part): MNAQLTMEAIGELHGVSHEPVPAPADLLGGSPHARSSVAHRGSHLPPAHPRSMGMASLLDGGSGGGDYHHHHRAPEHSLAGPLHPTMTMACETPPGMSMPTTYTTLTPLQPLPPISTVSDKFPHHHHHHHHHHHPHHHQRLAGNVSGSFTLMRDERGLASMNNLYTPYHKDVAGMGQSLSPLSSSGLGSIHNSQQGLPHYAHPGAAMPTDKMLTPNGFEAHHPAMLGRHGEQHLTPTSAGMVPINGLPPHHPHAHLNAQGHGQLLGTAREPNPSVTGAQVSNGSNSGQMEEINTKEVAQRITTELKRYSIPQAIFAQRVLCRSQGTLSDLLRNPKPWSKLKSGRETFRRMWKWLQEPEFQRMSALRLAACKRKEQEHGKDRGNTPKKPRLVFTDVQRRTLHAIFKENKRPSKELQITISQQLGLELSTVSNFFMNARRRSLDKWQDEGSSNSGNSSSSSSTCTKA

As to `C=C(C)C(=O)OCC(F)(F)C(F)(F)C(F)(F)C(F)(F)C(F)(F)C(F)(F)C(F)(F)F`, the result in [1], in assay [2], in [3], in assay [4], in [5] and in assay [6] was inactive. The result in assay [7], in assay [8], in [9], in [10], in assay [11] and in assay [12] was inactive. Also, the compound was called inactive in assay [13], in assay [14], in assay [15], in assay [16], in assay [17] and in [18]. The compound was classed as inactive in assay [19] and in assay [20].
Regarding `CN(C)Cc1ccccc1O`, the outcome in [1], in assay [2], in [3], in assay [4], in assay [5] and in assay [6] was inactive. Moreover, the compound was called inactive in assay [7], in [8], in assay [9], in assay [10], in assay [11] and in [12]. In addition, the call in assay [13], in assay [14], in assay [15], in assay [17], in assay [18] and in assay [19] was inactive. The AC50 in [20] was 165 µM (active).
In the case of `CCc1ccc(C(c2ccc(CC)cc2)C(Cl)Cl)cc1`, the compound was called inactive in assay [1], in assay [2], in assay [3], in assay [4], in assay [5] and in [6]. For the same compound, the call in [7], in assay [10], in assay [11], in assay [12], in [14] and in [15] was inactive. Besides, the compound was classed as inactive in assay [17], in assay [19] and in assay [20]. For the same compound, in [13], the half-maximal activity concentration (AC50) is 2.28 µM (active).
Take `O=C(O)C(F)(F)C(F)(F)C(F)(F)C(F)(F)C(F)(F)C(F)(F)C(F)(F)C(F)(F)C(F)(F)C(F)(F)C(F)(F)C(F)(F)C(F)(F)F`: the outcome in [1], in assay [2], in assay [3], in assay [4], in [5] and in assay [6] was inactive. Moreover, the outcome in assay [7], in assay [8], in [9], in assay [10], in assay [11] and in assay [12] was inactive. For the same compound, the compound was classed as inactive in assay [14], in assay [17], in assay [19] and in assay [20]. Besides, the half-maximal activity concentration (AC50) in assay [13] was 21.8 µM (active).

The values are drawn from PubChem BioAssay (EPA / NIEHS).
